# Laboratory results published in paper PMC7862700, “An all-to-all approach to the identification of sequence-specific readers for epigenetic DNA modifications on cytosine”.
# Key:
# Assay in all cases: DAPPL (digital affinity profiling via proximity ligation, sequencing); 10 mM Tris-HCl pH 7.5, 50 mM NaCl, 1 mM DTT, 4% glycerol, room temperature, 30 min; GST-TFs on glutathione beads, 16-mer random dsDNA library, 0.1% formaldehyde crosslink after washing; high values mean tight binding
# [1] = target: T1, FEV (Homo sapiens, UniProt Q99581 1-238); details: protein: recombinant; tags: N-terminal GST; dsDNA, one strand shown
# T1 sequence: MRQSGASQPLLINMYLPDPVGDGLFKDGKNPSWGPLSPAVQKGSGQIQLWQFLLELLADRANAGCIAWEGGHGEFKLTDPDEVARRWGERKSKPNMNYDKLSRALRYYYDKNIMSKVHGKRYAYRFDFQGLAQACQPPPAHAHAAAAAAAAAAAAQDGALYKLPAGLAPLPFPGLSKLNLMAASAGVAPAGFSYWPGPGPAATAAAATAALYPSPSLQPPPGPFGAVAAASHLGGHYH
# How it was run: (§1)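 After expression in yeast as GST fusions, human transcription factors were bound to glutathione beads, DNA-barcoded and mixed with a tag-only sample. The pools were incubated with 200 nmole of a 16-mer random double-stranded DNA library in Tris/NaCl/DTT/glycerol buffer (30 min, room temperature), washed and crosslinked with 0.1% formaldehyde. Proximity ligation with BsaI/T4 ligase ran for 1 h at 37 °C, before PCR amplification and sequencing on an Illumina NextSeq500. Binding signal is a hexamer's read frequency for a factor divided by its frequency for the tag-only sample.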
# [2] = target: ETV5 (Homo sapiens, UniProt P41161 1-510); details: protein: recombinant; tags: N-terminal GST; dsDNA, one strand shown
# Sequence of ETV5 (P41161 whole entry): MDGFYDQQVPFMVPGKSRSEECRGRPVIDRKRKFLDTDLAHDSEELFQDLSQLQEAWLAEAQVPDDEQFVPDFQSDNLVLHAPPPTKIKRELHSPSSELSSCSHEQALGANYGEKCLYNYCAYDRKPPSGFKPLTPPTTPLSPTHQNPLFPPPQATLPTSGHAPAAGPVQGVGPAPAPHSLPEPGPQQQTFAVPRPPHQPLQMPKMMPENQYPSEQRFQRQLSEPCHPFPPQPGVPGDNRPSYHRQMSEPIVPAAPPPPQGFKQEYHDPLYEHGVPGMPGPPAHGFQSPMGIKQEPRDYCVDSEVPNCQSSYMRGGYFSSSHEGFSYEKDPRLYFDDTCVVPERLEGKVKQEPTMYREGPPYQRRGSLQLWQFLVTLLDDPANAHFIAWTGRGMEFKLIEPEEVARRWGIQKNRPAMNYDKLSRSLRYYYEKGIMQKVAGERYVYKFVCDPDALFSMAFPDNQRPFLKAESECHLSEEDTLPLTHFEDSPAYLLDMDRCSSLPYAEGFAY
# How it was run: as §1
# [3] = target: HSF1 (Homo sapiens, UniProt Q00613 1-529); details: protein: recombinant; tags: N-terminal GST; chain copies: 3; dsDNA, one strand shown
# Sequence of HSF1 (Q00613 whole entry): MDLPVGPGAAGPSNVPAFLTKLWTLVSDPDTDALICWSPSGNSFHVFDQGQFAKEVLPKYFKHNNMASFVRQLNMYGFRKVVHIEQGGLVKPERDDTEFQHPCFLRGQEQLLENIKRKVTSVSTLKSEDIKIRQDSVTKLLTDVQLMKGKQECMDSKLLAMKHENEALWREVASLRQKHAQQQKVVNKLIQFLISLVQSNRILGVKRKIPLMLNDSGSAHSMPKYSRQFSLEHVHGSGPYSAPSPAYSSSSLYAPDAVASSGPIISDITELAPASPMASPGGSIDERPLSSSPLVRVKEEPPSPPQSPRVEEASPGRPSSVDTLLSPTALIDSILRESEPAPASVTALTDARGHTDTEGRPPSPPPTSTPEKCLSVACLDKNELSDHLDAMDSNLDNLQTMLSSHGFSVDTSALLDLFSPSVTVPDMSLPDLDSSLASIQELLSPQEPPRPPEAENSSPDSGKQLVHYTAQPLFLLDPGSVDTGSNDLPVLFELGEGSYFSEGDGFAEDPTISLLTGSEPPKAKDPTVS
# How it was run: as §1
# [4] = target: T2, SPIC (Homo sapiens, UniProt Q8N5J4 1-248); details: protein: recombinant; tags: N-terminal GST; dsDNA, one strand shown
# T2 sequence: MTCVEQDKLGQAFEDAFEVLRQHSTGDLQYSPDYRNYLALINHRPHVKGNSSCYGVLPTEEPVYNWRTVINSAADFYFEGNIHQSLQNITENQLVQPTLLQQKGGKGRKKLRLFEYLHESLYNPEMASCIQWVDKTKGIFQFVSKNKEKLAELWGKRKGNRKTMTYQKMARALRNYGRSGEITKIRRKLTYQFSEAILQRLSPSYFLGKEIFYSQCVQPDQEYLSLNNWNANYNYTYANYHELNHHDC
# How it was run: as §1
# [5] = target: ELF4 (Homo sapiens, UniProt Q99607 1-663); details: protein: recombinant; tags: N-terminal GST; dsDNA, one strand shown
# Sequence of ELF4 (Q99607 whole entry): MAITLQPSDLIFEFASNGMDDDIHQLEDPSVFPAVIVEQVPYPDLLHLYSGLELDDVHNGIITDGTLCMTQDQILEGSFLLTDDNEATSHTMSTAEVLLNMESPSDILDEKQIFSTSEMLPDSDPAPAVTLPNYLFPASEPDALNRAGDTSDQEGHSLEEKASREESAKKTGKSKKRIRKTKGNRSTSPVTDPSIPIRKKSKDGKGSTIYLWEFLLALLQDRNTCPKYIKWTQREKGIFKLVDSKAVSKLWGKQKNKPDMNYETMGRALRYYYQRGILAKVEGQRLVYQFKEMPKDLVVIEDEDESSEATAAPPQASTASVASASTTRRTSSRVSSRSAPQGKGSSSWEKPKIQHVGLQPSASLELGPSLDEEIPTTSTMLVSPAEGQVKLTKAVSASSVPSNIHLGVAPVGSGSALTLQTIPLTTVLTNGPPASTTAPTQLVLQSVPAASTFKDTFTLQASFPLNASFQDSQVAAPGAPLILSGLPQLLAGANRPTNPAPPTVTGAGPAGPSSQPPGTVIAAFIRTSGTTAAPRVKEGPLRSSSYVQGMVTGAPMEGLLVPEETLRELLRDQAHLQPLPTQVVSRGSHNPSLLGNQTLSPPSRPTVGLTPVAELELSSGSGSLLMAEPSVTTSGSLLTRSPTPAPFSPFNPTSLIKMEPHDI
# How it was run: as §1
# [6] = target: T3, ELK4 (Homo sapiens, UniProt P28324-2 1-405); details: protein: recombinant; tags: N-terminal GST; dsDNA, one strand shown
# T3 sequence: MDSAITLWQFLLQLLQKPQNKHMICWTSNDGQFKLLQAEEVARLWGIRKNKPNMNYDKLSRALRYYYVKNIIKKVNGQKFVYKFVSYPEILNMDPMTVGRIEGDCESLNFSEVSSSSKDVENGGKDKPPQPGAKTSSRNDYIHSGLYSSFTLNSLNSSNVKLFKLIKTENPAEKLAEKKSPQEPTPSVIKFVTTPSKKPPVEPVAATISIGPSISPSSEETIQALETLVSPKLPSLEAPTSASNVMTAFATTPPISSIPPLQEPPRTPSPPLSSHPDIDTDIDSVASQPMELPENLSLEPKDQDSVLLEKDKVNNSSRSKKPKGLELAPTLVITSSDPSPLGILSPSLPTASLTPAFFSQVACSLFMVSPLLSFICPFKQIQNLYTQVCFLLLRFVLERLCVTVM
# How it was run: as §1
# [7] = target: T4, ETV2 (Homo sapiens, UniProt O00321 1-342); details: protein: recombinant; tags: N-terminal GST; dsDNA, one strand shown
# T4 sequence: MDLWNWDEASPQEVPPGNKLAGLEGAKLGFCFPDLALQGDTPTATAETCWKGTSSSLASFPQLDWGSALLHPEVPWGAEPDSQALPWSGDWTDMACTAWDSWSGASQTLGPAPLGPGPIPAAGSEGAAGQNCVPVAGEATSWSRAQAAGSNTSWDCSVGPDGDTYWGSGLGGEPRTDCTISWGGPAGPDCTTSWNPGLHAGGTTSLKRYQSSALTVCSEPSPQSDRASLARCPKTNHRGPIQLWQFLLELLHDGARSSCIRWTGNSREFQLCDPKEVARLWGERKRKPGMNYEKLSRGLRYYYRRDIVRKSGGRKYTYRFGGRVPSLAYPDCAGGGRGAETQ
# How it was run: as §1
# [8] = target: T5, ELF3 (Homo sapiens, UniProt P78545 1-371); details: protein: recombinant; tags: N-terminal GST; dsDNA, one strand shown
# T5 sequence: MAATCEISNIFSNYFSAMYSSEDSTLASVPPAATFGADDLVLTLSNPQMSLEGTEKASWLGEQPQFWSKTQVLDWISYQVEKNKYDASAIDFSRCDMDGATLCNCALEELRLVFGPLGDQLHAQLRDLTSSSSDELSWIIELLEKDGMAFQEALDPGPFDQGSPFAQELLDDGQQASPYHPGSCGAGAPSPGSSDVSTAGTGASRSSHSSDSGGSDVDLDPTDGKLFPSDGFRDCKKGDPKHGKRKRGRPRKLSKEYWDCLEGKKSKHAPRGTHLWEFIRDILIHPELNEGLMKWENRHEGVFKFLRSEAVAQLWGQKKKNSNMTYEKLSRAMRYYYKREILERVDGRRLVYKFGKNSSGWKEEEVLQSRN
# How it was run: as §1
# [9] = target: CRX (Homo sapiens, UniProt O43186 1-299); details: protein: recombinant; tags: N-terminal GST; dsDNA, one strand shown
# Sequence of CRX (O43186 whole entry): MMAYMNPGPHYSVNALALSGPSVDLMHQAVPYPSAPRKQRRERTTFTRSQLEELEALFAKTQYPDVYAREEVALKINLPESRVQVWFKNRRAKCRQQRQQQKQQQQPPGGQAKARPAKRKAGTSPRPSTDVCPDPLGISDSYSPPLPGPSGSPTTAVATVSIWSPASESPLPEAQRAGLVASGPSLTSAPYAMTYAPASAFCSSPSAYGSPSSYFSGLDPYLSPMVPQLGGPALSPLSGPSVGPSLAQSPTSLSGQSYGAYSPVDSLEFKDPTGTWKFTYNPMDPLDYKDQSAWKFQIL
# How it was run: as §1
# [10] = target: ETV1 (Homo sapiens, UniProt P50549 1-477); details: protein: recombinant; tags: N-terminal GST; dsDNA, one strand shown
# Sequence of ETV1 (P50549 whole entry): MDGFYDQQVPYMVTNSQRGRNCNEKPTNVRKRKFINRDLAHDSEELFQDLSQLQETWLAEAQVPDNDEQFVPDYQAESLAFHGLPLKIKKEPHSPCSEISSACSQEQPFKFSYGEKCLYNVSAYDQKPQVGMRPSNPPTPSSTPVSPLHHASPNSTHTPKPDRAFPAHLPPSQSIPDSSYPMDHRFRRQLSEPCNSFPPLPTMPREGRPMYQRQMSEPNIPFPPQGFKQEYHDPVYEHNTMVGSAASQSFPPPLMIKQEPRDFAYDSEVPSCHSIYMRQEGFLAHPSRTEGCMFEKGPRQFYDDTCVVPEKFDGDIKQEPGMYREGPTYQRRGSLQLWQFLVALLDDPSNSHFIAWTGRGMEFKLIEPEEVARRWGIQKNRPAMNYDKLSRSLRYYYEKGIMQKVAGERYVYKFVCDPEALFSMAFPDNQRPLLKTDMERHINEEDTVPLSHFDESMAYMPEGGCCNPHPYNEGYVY
# How it was run: as §1
sequence,measurement,setting,value
TTCTGT,binding signal,[1],"1.27 fold enrichment (6-mer frequency, TF over GST control)"
same,binding signal,[2],"1.26 fold enrichment (6-mer frequency, TF over GST control)"
same,binding signal,[3],"1.6 fold enrichment (6-mer frequency, TF over GST control)"
same,binding signal,[4],"1.41 fold enrichment (6-mer frequency, TF over GST control)"
same,binding signal,[5],"1.3 fold enrichment (6-mer frequency, TF over GST control)"
same,binding signal,[6],"1.5 fold enrichment (6-mer frequency, TF over GST control)"
same,binding signal,[7],"1.35 fold enrichment (6-mer frequency, TF over GST control)"
same,binding signal,[8],"1.24 fold enrichment (6-mer frequency, TF over GST control)"
same,binding signal,[9],"1.31 fold enrichment (6-mer frequency, TF over GST control)"
same,binding signal,[10],"1.32 fold enrichment (6-mer frequency, TF over GST control)"
